Only some compounds are listed: those with a hit (about 7.3% of all), similar ones and a draw of the others.
HCV inh: blocks hepatitis C virus | AID 651820 | Huh7.5.1 HCVcc-Cre infection, luciferase reporter, 44 h | Potency, µM (highest dose often 41.8 µM), for inactives: top-dose activity change, negative = inhibition, actives largely listed as inhibitors | actives 3.4% (n = 340,000); active means well fitted inhibition curve with a large enough effect; inconclusive means small, poorly fitted or top-dose-only effect, or another doubt; inactive means no such curve, though single readings can be large or run the other way; further: potency means the concentration at half of the fitted maximal effect
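Reporter virus HCVcc-Cre (~0.5 moi) infects cells exposed to compound; seeding density 1,000 cells/well with 4 h settling beforehand. Luminescence, 15 sec read, taken 44 h post-infection following a 15 min RT substrate incubation.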
VACV mCherry inh: inhibitors of vaccinia virus infection (mCherry reporter signal); Vaccinia virus mCherry reporter infection, fluorescence; Potency, µM (top dose mostly 36.5 µM), for inactives: at the highest dose activity change, negative = inhibition, most hits filed as inhibitors; actives 0.63% (n = 310,000); calls by dose curve; tested in A549 cells; further: potency means the concentration at half of the fitted maximal effect; nearly all actives have a fitted effect of over 35% in size
HCMV inh: blocks human cytomegalovirus replication. HFF cells, HCMV-luciferase reporter, 72 h; hits give low values. activity change, negative = inhibition, % at 57.5 µM. actives 4.5% (n = 410,000). AID 1259415; in the data active means activity change below about -60%; inconclusive means no clear call, values can overlap the other calls; inactive means above about -39%
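After 16 h attachment at 37C, HFF cells received test compound and HCMV-luciferase (1 PFU/cell); reporter luminescence read 72 h later, data normalized against buffer-only and known inhibitor Salinomycin.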
VACV Venus inh: vaccinia inhibition (Venus reporter); Vaccinia virus Venus reporter expression, fluorescence; Potency, µM (top dose mostly 36.5 µM), for the others: at the highest dose activity change, negative = inhibition, most hits filed as inhibitors; actives 0.46% (n = 330,000); AID 720580; calls by dose curve; tested in A549 cells; further: potency means the concentration at half of the fitted maximal effect; nearly all actives have a fitted effect of over 30% in size
FMDV inh: foot and mouth disease virus antiviral activity | FMDV antiviral cell-based qHTS | Potency, µM (series often up to 57.9 µM), inactives show at the top dose activity change, negative = inhibition, hits mostly inhibitors | actives 1.2% (n = 410,000) | AID 1159524; calls by dose curve; tested in HEK293T cells; further: read-out not given here; potency means the concentration at half of the fitted maximal effect; nearly all actives have a fitted effect of over 45% in size
The depositor's hits bear a star; i = inactive; ? = inconclusive; / = no result given; [ ] = dose if it differs, or a comment. On the % scale 0 is the no-effect control and ±100 the full control effect.

SMILES	HCV inh	VACV mCherry inh	HCMV inh	VACV Venus inh	FMDV inh
O=C(C1CCCCC1)N1CCC2CC1c1cc(Cl)ccc12 (centres undefined)	-20.7%	i	-19.2	-7.7%	14.4%
Cc1cc(C)nc(N(C#N)CC(=O)c2ccccc2)n1	15.8µM*	?	-24.5	?	-17.3%
COc1ccc(Cl)cc1/C=C/c1ccc2cccc(O)c2n1	?	/	?	/	32.3%
CCOc1ccc(/C=N/NC(=O)c2ccccc2Cl)cc1CN1CC2CC(C1)c1cccc(=O)n1C2 (centres undefined)	2.51µM*	-4.0%	-3.6	-13.8%	-18.1%
Cc1sc2nc(SCC(=O)C(C)(C)C)n(Cc3ccco3)c(=O)c2c1C	?	/	-97.9*	/	-20.3%
COc1cc(NC(=O)CC2C(=O)N(c3cccc(C)c3)C(=O)N2Cc2ccc(F)cc2)cc(OC)c1 (centres undefined)	/	-10.9%	-39.0	-14.3%	-14.1%
NC(=NCCc1c[nH]c2ccccc12)NC(=O)c1ccc(Cl)cc1	-4.2%	?	14.6	?	1.4%
CC(C)c1nn2c(=O)cc(COC(=O)c3ccc(NC(=O)CCc4ccccc4)cc3)nc2s1	/	i	6.7	-10.1%	-6.8%
CCN1C(=O)c2ccccc2S(=O)(=O)c2ccc(C(=O)NCc3ccc(C)cc3)cc21	/	-11.0%	5.0	-8.5%	-3.0%
CCOC(=O)Cc1csc(NC(=O)C2C3C=CC(C3)C2C(=O)O)n1 (centres undefined)	0.1%	/	-101.5*	-11.2%	-2.6%
Cc1ccc(O)c(CNc2cccc3cccnc23)c1	?	-7.1%	-40.0	-16.4%	6.4%
Cc1ccc(NC(=O)Nc2nnc(SCC(=O)N3CCC(C)CC3)s2)cc1	/	1.7%[7.34 µM]	-87.8*	-4.0%[7.34 µM]	-6.2%
COc1ccc(CCNc2nc(-c3cccnc3)nc3ccccc23)cc1OC	10µM*	-7.0%	4.2	?	-19.6%
CS(=O)(=O)c1sc2nc(-c3cccs3)cc(-c3ccccc3)c2c1N	8.91µM*	-12.9%	-8.1	-1.1%	-25.8%
COc1cc(OC)cc(C(=O)Nc2nc3ccc(S(C)(=O)=O)cc3s2)c1	-20.7%	-14.4%	36.8	-13.8%	0.9%
COc1cc(C(=O)Nc2nc3ccc(S(C)(=O)=O)cc3s2)cc(OC)c1C	3.55µM*	-3.8%	?	-24.0%	?
CCc1cccc(CC)c1NC(=O)COC(=O)CC1c2ccccc2CCN1S(=O)(=O)c1ccccc1 (centres undefined)	7.08µM*	-23.3%	-36.7	?	-27.3%
CS(=O)(=O)N1Cc2cnnn2-c2ccccc2C1C#N (centres undefined)	19.5%[8.37 µM]	-8.7%	15.2	0.0%	-1.6%
Cc1cc(C)nc(NC(N)=NC(C)c2ccccc2)n1 (centres undefined)	1.5%	?	-17.1	?	?
Cc1cc(NC(=O)CCCN2C(=O)/C(=C\c3cccs3)SC2=S)no1	5.0%	-14.2%	-34.3	9.5%	-12.7%
O=C(CCCc1c[nH]c2ccccc12)NCc1ccccc1C(F)(F)F	-11.8%	/	23.3	/	11.0%
CCN(CC)C(=O)Oc1cc2c(-c3cc4cccc(OC)c4o3)cc(=O)oc2cc1C	6.31µM*	i	-17.0	1.6%	-15.1%
C/C(=N\NC(=O)COc1ccc(C)cc1Br)c1cc([N+](=O)[O-])cs1	8.91µM*	?	-80.7*	?	-9.8%
COc1cccc(-c2cc3c(Nc4cccc(NC(C)=O)c4)nccc3n2C)c1	/	/	-18.9	/	/
CCOc1ccc(NC(=O)Cn2c(=O)n(CCC(=O)NCCc3ccccc3)c(=O)c3ccccc32)cc1	/	-12.3%	15.4	-5.2%	7.3%
SMILES	HCV inh	VACV mCherry inh	HCMV inh	VACV Venus inh	FMDV inh
CC[N+](CC)(CC)CCOc1ccc(/C=C/c2ccccc2)cc1	?	-14.7%	-99.1*	-28.3%	?
Cc1ccc(NC(=O)c2ccc(=O)[nH]c2)cc1S(=O)(=O)N1CCCCCC1	-13.6%	-26.0%	-26.0	-13.7%	7.5%
Cc1ncc(CNC(=O)N(CCCl)N=O)c(N)n1	2.82µM*	-4.5%	8.7	-14.6%	-16.5%
CCCCn1c(NC(=O)CC)c(C#N)c2nc3ccccc3nc21	5.8%	/	-4.1	/	8.4%
c1ccc(CN2CCC(Nc3nc(-c4cccnc4)nc4ccccc34)CC2)cc1	?	?	-63.5*	12.6µM*	0.0%
COc1cccc(CN2C(=O)c3ccccc3Sc3ccc(C(=O)N(C)Cc4ccccc4)cc32)c1	/	-9.2%	?	-2.1%	8.5%
CC(C)CCn1c(=O)c2cccnc2n(CC(=O)Nc2ccccc2F)c1=O	/	i	?	-3.3%	2.3%
O=S1(=O)CCO[C@H]2CCCC[C@@H]2N1Cc1cccc(F)c1	/	-23.8%	/	-16.1%	/
O=C(c1ccncc1)N1CCC[C@@]2(CCN(Cc3ccccc3)C2)C1	/	/	/	/	-7.9%
Oc1cccc2ccc(/C=C/c3c(F)cccc3Cl)nc12	11.2µM*	?	45.1	-6.9%	14.9%
CCOc1ccccc1NS(=O)(=O)c1c(C)[nH]c(C)c1C(=O)N1CCCCC1	12.0%	-5.6%	-29.1	-10.6%	13.0%
O=C(Nc1ccccc1)c1cc(C2CCCCN2S(=O)(=O)Cc2cccc(C(F)(F)F)c2)on1 (centres undefined)	/	i	1.4	-1.1%	-4.9%
Cc1cc(C)nc(NC(N)=NCCc2c[nH]c3ccccc23)n1	10µM*	?	-96.7*	?	-20.4%
OCC[C@@H]1C[C@H](O)[C@@H](O)[C@]2(OCc3ccccc32)O1	7.0%	i	30.0	-0.3%	-5.6%
COC(=O)C1CCN(C(c2ccccc2)c2sc3nc(-c4ccco4)nn3c2O)CC1 (centres undefined)	/	-11.9%	23.4	-8.0%	-2.6%
Cc1cc(C)nc(NC(N)=NCCc2ccccc2)n1	11.2µM*	?	-95.9*	?	?
COc1ccc(C2=NN(C(=O)c3ccccc3)C(c3ccc(OC)c(OC)c3)C2)cc1OC (centres undefined)	-7.2%	/	-24.4	/	-1.0%
COc1ccccc1-c1nnc(SCC(=O)NC2CCCCC2)o1	15.6%	11.2µM*	29.9	?	-1.7%
CCc1cc(C(=O)Cc2ccc(F)cc2)c(O)cc1O	3.2%	-12.3%	-77.2*	?	-0.1%
COc1cc(N(C)C)ccc1C=c1c2ccccc2n2c1cc(-c1ccccc1)[n+]2C	10µM*	-21.9%	-99.0*	-10.0%	?
ClCCN(CCCl)c1ccc(-n2cnc3c(Cl)ncnc32)cc1	12.6µM*	-9.0%	-18.8	-2.0%	?
O=C1Cc2c([nH]c3ccc(Br)cc23)-c2ccccc2N1	?	?	-75.2*	?	22.3%
CCn1ccc2cc(S(=O)(=O)N3CCC(C(=O)NCc4ccc(OC(C)C)cc4)CC3)ccc21	/	-19.1%	-2.6	-3.9%	6.4%
COc1cc(C=c2c3ccccc3n3c2cc(-c2ccccc2)[n+]3C)cc(OC)c1OC	?	i	-100.9*	262.9%	?
CCOC(=O)c1cnc2c(ccc3ccccc32)c1NCCO	11.2µM*	/	8.4	?	-1.9%
N#Cc1c(NC(=O)c2ccccc2Cl)n(Cc2ccccc2)c2nc3ccccc3nc12	?	-20.2%	-70.3*	-23.3%	0.0%
COc1ccc(N2CCN(C(=O)C(=O)c3c(C)n(C)c4ccccc34)CC2)cc1	8.0%	-15.4%	38.0	-5.3%	-3.8%
N#CCOc1nc(N2CCCCC2)nc(N2CCCCC2)n1	14.1µM*	/	-37.5	/	?

Screening data as filed in PubChem.
